PAD4 inh: blocks human protein arginine deiminase 4. Q9UM07. recombinant PAD4, RCA probe fluorescence polarization. inhibition, % at 6.36 µM. hit rate 0.41% among 330,000;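 active = percent inhibition above a cutoff equal to the mean of all tested compounds plus 3 SD, cut at about 15% in these data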
Fam108B counter: Fam108B inhibition, counter-screen for RBBP9 inhibitors; inhibition, % at 9.51 µM; recombinant Fam108B, FP-Rh probe fluorescence polarization; hit rate 0.33% among 300,000;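 active = inhibition above the screen mean inhibition plus 3 SD, computed separately per campaign, cut at about 18% in these data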;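 note: inhibitors lower polarization as less probe binds the enzyme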
PME-1 primary: PME-1 (human) inhibition; Q9Y570; recombinant PME-1, FP-Rh probe fluorescence polarization; inhibition, % at 5.9 µM; hit rate 0.53% among 320,000;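 active = inhibition above the campaign mean of all compounds plus 3 SD, cut at about 26% in these data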;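 note: competitive labeling of PME-1 active site by serine hydrolase directed probe; inhibitors block probe labeling so polarization falls and inhibition rises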
Target sequence (Q9Y570 whole entry, looked up): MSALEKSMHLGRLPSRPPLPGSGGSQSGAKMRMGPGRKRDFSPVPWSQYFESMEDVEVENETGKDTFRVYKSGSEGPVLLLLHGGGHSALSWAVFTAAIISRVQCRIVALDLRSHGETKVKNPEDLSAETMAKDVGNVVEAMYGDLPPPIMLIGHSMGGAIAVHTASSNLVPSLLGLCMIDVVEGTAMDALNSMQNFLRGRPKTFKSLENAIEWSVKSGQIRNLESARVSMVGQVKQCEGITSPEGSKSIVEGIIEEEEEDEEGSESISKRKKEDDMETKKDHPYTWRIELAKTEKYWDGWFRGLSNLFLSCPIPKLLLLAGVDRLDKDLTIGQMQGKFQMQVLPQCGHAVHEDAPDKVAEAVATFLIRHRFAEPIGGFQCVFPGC
LYPLA2 inh: counter-screen for PME1 inhibitors: inhibitors of human LYPLA2. O95372. recombinant LYPLA2, FP-Rh probe fluorescence polarization. inhibition, % at 5.9 µM. hit rate 0.38% among 320,000;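 active = inhibition above the screen-wide mean plus 3 SD, limit set per campaign, cut at about 26% in these data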
GSTO1 counter: counter-screen for RBBP9 inhibitors: inhibitors of human GSTO1 | P78417 | recombinant GSTO1, activity-based probe fluorescence polarization | inhibition, % at 5.96 µM | hit rate 1.1% among 300,000 | AID 1974;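 active = inhibition above the campaign mean inhibition plus 3 SD, cut at about 35% in these data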
Target sequence (P78417 whole entry, looked up): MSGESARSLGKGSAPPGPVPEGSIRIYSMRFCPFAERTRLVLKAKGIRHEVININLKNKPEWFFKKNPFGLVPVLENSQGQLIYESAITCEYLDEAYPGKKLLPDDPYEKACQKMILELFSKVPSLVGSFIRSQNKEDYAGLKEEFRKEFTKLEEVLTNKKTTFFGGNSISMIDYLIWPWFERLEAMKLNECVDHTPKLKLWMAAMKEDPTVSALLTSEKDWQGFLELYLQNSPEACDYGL
LYPLA1 inh: LYPLA1 (human) inhibition in PME1 counter-screen. recombinant LYPLA1, FP-Rh probe fluorescence polarization. inhibition, % at 5.9 µM. hit rate 0.16% among 320,000. AID 2174;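 active = inhibition above the mean of all tested compounds plus 3 SD, set per campaign, cut at about 14% in these data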;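 note: inhibitors block serine hydrolase probe labeling of LYPLA1 so polarization falls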
GSTO1 inh conf: confirmation of human GSTO1 inhibitors | inhibition, % at 5.96 µM | recombinant GSTO1, probe fluorescence polarization | shares compounds with GSTO1 counter | hit rate 54% among 2,400;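 active = inhibition above the primary screen's cutoff, its mean inhibition plus 3 SD, cut at about 35% in these data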;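 note: loss of polarization as inhibitors block binding of rhodamine sulfonate ester activity probe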
Numbers stand for hits. This is a sample that favours compounds with a hit; in the whole collection about 1.7% have one here.

How did O=C(CSc1nc2ccccc2o1)N/N=C/c1ccc(O)c(O)c1 do in these assays?
PAD4 inh: inactive; Fam108B counter: inactive; PME-1 primary: inactive; LYPLA2 inh: inactive; GSTO1 counter: 57; LYPLA1 inh: inactive; GSTO1 inh conf: inactive

Results for CN(C)S(=O)(=O)c1ccc(NC(=O)CSc2nnc(-c3ccco3)o2)cc1 ?
PAD4 inh: inactive

What do the screens show for `Cc1sc(=NC(=O)c2ccco2)n(C)c1-c1ccccc1`?
PAD4 inh: inactive; Fam108B counter: inactive; PME-1 primary: inactive; LYPLA2 inh: inactive; GSTO1 counter: inactive; LYPLA1 inh: inactive

What do the screens show for `COc1cc(-c2cc(=O)c3c(O)c(OC)c(OC)c(O)c3o2)ccc1O`?
PAD4 inh: inactive; Fam108B counter: inactive; PME-1 primary: inactive; LYPLA2 inh: inactive; GSTO1 counter: 41; LYPLA1 inh: inactive; GSTO1 inh conf: inactive

What do the screens show for `Oc1cccc(/C=N/N=C/c2cccc(O)c2O)c1O`?
PAD4 inh: inactive; Fam108B counter: inactive; PME-1 primary: inactive; LYPLA2 inh: inactive; GSTO1 counter: inactive; LYPLA1 inh: inactive

Results for Nc1c2c(nc3ccccc13)CCCC2 ?
PAD4 inh: inactive; Fam108B counter: inactive; PME-1 primary: inactive; LYPLA2 inh: inactive; GSTO1 counter: inactive; LYPLA1 inh: inactive

Results for Cn1ncc2c(N3CCN(c4ccc(Cl)c(Cl)c4)CC3)ncnc21 ?
PAD4 inh: inactive; Fam108B counter: inactive; PME-1 primary: inactive; LYPLA2 inh: inactive; GSTO1 counter: inactive; LYPLA1 inh: inactive

How did O=[N+]([O-])c1cncc([N+](=O)[O-])c1Nc1cccc(O)c1 do in these assays?
PAD4 inh: inactive; Fam108B counter: inactive; PME-1 primary: inactive; LYPLA2 inh: inactive; GSTO1 counter: 70.0; LYPLA1 inh: inactive; GSTO1 inh conf: inactive

Results for Oc1c(N=Nc2ccc(F)cc2)ccc2ccccc12 ?
PAD4 inh: inactive; Fam108B counter: inactive; PME-1 primary: inactive; LYPLA2 inh: inactive; GSTO1 counter: inactive; LYPLA1 inh: inactive

How did NS(=O)(=O)c1ccc(CCNC(=O)c2cnccn2)cc1 do in these assays?
PAD4 inh: inactive; Fam108B counter: inactive; PME-1 primary: inactive; LYPLA2 inh: inactive; GSTO1 counter: inactive; LYPLA1 inh: inactive

Results for CC1(S(=O)(=O)O)CC(=O)c2ccccc2C1=O (centres undefined) ?
PAD4 inh: inactive; Fam108B counter: inactive; PME-1 primary: inactive; LYPLA2 inh: inactive; GSTO1 counter: 74; LYPLA1 inh: inactive; GSTO1 inh conf: 74

Results for O=C(Cc1ccsc1)NNC(=O)c1ccccc1O ?
PAD4 inh: inactive; Fam108B counter: inactive; PME-1 primary: inactive; LYPLA2 inh: inactive; GSTO1 counter: 38; LYPLA1 inh: inactive; GSTO1 inh conf: inactive

What do the screens show for `CC1=NN(c2ccc(N)cc2)C(=O)C1`?
PAD4 inh: inactive; Fam108B counter: inactive; PME-1 primary: inactive; LYPLA2 inh: inactive; GSTO1 counter: 50.4; LYPLA1 inh: inactive; GSTO1 inh conf: inactive

What do the screens show for `Cc1cc(C)n(Cc2ccc(C(=O)O)cc2)n1`?
PAD4 inh: inactive; Fam108B counter: inactive; PME-1 primary: inactive; LYPLA2 inh: inactive; GSTO1 counter: inactive; LYPLA1 inh: inactive

How did O=C(C1=C[C@H](C2CCCCC2)C[C@H](OCc2ccc(CO)cc2)O1)N1CCN(Cc2ccc3c(c2)OCO3)CC1 do in these assays?
PAD4 inh: inactive; Fam108B counter: inactive; PME-1 primary: inactive; LYPLA2 inh: inactive; GSTO1 counter: inactive; LYPLA1 inh: inactive

How did O=C1/C(=C\c2ccc(O)c(O)c2)N=C2CCCCCN12 do in these assays?
PAD4 inh: inactive; Fam108B counter: inactive; PME-1 primary: inactive; LYPLA2 inh: inactive; GSTO1 counter: 44; LYPLA1 inh: inactive; GSTO1 inh conf: inactive

What do the screens show for `Cc1cc(C)cc(NS(=O)(=O)c2cccs2)c1`?
PAD4 inh: inactive; Fam108B counter: inactive; PME-1 primary: inactive; LYPLA2 inh: inactive; GSTO1 counter: inactive; LYPLA1 inh: inactive

How did COc1cc(OC)cc(C(=O)Nc2ccc(N3CCN(C(=O)c4cccs4)CC3)cc2)c1 do in these assays?
PAD4 inh: inactive; Fam108B counter: inactive; PME-1 primary: inactive; LYPLA2 inh: inactive; GSTO1 counter: inactive; LYPLA1 inh: inactive

How did Cc1ccc(C(=O)OCn2ncc(Cl)c(Cl)c2=O)cc1 do in these assays?
PAD4 inh: 20; Fam108B counter: inactive; PME-1 primary: inactive; LYPLA2 inh: inactive; GSTO1 counter: 45; LYPLA1 inh: inactive; GSTO1 inh conf: 46

Results for Cc1ccc(C)c(NC(=O)COC(=O)c2ccc3ccccc3n2)c1 ?
PAD4 inh: inactive; PME-1 primary: inactive; LYPLA2 inh: inactive; LYPLA1 inh: inactive

Results for CS(=O)(=O)N(CC(=O)N1CCc2ccccc2C1)c1cccc(Br)c1 ?
PAD4 inh: inactive; Fam108B counter: inactive; PME-1 primary: inactive; LYPLA2 inh: inactive; GSTO1 counter: inactive; LYPLA1 inh: inactive

How did CC[C@H](C)/C=C/C1=CC2=C(Cl)C(=O)[C@@]3(C)OC(=O)C(C(=O)[C@H](C)[C@@H](C)O)=C3C2=CO1 do in these assays?
PAD4 inh: inactive; Fam108B counter: inactive; PME-1 primary: inactive; LYPLA2 inh: inactive; GSTO1 counter: 47; LYPLA1 inh: inactive; GSTO1 inh conf: inactive

Results for COc1ccc(S(=O)(=O)/N=C2/C=CC(=O)C(C)=C2C)cc1 ?
PAD4 inh: inactive; Fam108B counter: inactive; PME-1 primary: inactive; LYPLA2 inh: inactive; GSTO1 counter: inactive; LYPLA1 inh: inactive

How did CC1=C(C)/C(=N\OS(=O)(=O)c2ccc(C)cc2)C=CC1=O do in these assays?
PAD4 inh: inactive; Fam108B counter: inactive; PME-1 primary: inactive; LYPLA2 inh: inactive; GSTO1 counter: 44; LYPLA1 inh: inactive; GSTO1 inh conf: inactive

How did Cc1cccc(NC2=C(NC(=O)c3ccccc3)C(=O)c3ccccc3C2=O)c1 do in these assays?
PAD4 inh: inactive; Fam108B counter: inactive; PME-1 primary: inactive; LYPLA2 inh: inactive; GSTO1 counter: 56; LYPLA1 inh: inactive; GSTO1 inh conf: 38

How did CC(=O)Nc1ccc(C=NNc2ccc([N+](=O)[O-])cc2S(=O)(=O)Nc2ccccc2C(=O)O)cc1 do in these assays?
PAD4 inh: inactive

What do the screens show for `Nc1ccc(Oc2ncccn2)cc1`?
PAD4 inh: inactive; Fam108B counter: inactive; PME-1 primary: inactive; LYPLA2 inh: inactive; GSTO1 counter: 65.0; LYPLA1 inh: inactive; GSTO1 inh conf: inactive

Results for O=S1(=O)CCO[C@H]2Cc3ccccc3[C@H]2N1Cc1ccc(Cl)cc1 ?
PAD4 inh: inactive; Fam108B counter: inactive; PME-1 primary: inactive; LYPLA2 inh: inactive; GSTO1 counter: 38; LYPLA1 inh: inactive; GSTO1 inh conf: inactive

Assay outcomes deposited in PubChem by The Scripps Research Institute Molecular Screening Center.
